PubChem BioAssay AID2242 (National Center for Advancing Translational Sciences (NCATS), 2010)
Out of some 200,000 compounds screened, about 720 (0.36%) were called active. Another 8% or so got no clear call; they are omitted. Calls follow the shape of the dose curve; as a rule, active = well fitted activation curve with a large enough effect; inconclusive = small, poorly fitted or top-dose-only effect, or effect the other way, or another doubt; inactive = flat fitted curve, though single readings scatter. The list shows a part of the results.

What follows are compounds tested against Lysosomal alpha-glucosidase (Homo sapiens) (UniProt P10253) (assay: qHTS Assay for Activators of Human alpha-Glucosidase as a Potential Chaperone Treatment of Pompe Disease). Details: purified enzyme, 4-MU-alpha-glucoside fluorescence, 20 min; series mostly up to 76.9 µM; activity change, positive = activation: at the top concentration.
Outline: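 Compounds titrated up to 77 uM against 4 nM enzyme and 400 uM methylumbelliferyl substrate at room temperature, 20 min, pH 5.0. Basic stop, then 4-methylumbelliferone fluorescence (365/440 nm) normalized to no-enzyme and enzyme controls; Hill-equation AC50.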
Also: nearly all actives have a fitted effect of over 80% in size.
Potency is read from the fitted curve at half-maximal effect.

Potency, active:
COC(=O)C1=CN(C)C=C(C(=O)OC)C1c1ccccc1Cl 31.6 µM, O=C(c1cc2c(s1)-c1ccccc1OC2)N1CCCC1 28.2 µM, COc1cccc(-c2cc(C(F)(F)F)c(C#N)c(=O)[nH]2)c1 35.5 µM, CCOC(=O)C1=C(C)NC2=C(C(=O)CCC2)C1c1cn(Cc2ccc(Cl)cc2Cl)nc1-c1ccccc1 (stereo not drawn) 31.6 µM, COc1cccc(C2C(C#N)=C(C)NC3=C2C(=O)CC(C)(C)C3)c1 (stereo not drawn) 39.8 µM, CCOC(=O)c1cc2c(=O)n3ccccc3nc2n(CC2CCCO2)c1=NC(C)=O (stereo not drawn) 35.5 µM, COC(=O)Cc1c(C)c2ccc(OC(=O)c3ccccc3)cc2oc1=O 35.5 µM, CNC(=O)c1cc2ccc(OC)cc2oc1=O 28.2 µM, N#Cc1c(NC2CCCCC2)nc(-c2ccco2)c2c1CCCC2 35.5 µM, CCCc1cc(=O)oc2c(CN3CCCC3)c(O)c(Cl)cc12 35.5 µM, CCCCn1c(NS(=O)(=O)c2ccccc2)c(S(=O)(=O)c2ccc(C)cc2)c2nc3ccccc3nc21 35.5 µM, N#Cc1c(N)n(CCCN2CCOCC2)c2nc3ccccc3nc12 35.5 µM, CCCCCn1c(-c2ccco2)nc2nc3ccccc3nc21 39.8 µM, CCOC(=O)C1CCN(C(=O)c2cc3c(=O)n4ccccc4nc3n2C)CC1 39.8 µM, C=CCNc1oc(/C=C/c2ccccc2)nc1C#N 35.5 µM, O=C(Oc1ccc2c3c(c(=O)oc2c1)CCCC3)c1cccs1 35.5 µM, Cc1c(CCC(=O)O)c(=O)n2c([nH]c3ccccc32)c1C#N 35.5 µM, CCN(CC)Cc1c(O)c(Cl)cc2c(C)cc(=O)oc12 35.5 µM, COc1cccc(-c2ccc(C#N)c(OC(=O)c3ccc(Cl)cc3)n2)c1 35.5 µM, Cc1cc(C)[n+](-c2ccc(C(C)C)cc2)c2[nH]c(=O)[nH]c(=O)c12 35.5 µM, Cc1ccc2nc3c(cc(C#N)c(=O)n3-c3nccs3)c(=O)n2c1 35.5 µM, Nc1c(C(O)(C(F)(F)F)C(F)(F)F)ccc2ccccc12 35.5 µM, O=C(NC(=S)N(Cc1ccccc1)Cc1ccccc1)C1CCCCC1 39.8 µM, CCN1c2ccccc2-c2nc3ccccc3n2C1c1cccs1 (stereo not drawn) 35.5 µM, Cc1cc2c(C)cc(=O)oc2c2c1NCCC2 35.5 µM, COC(=O)c1ccc2c(=O)n(CCCCCC(=O)NCc3ccccn3)c(=O)[nH]c2c1 31.6 µM, COC(=O)c1ccc2nc(Nc3nc4ccc(F)cc4s3)sc2c1 12.6 µM, CCc1cc(=O)oc2c(CN3CCN(C)CC3)c(O)c(Cl)cc12 31.6 µM, CCOC(=O)C1=C(C)NC2=C(C(=O)CC(C)(C)C2)C1c1cccc(C)n1 (stereo not drawn) 35.5 µM, COCCNc1cc(C)nc2c3c(C)cc(C)nc3nn12 35.5 µM, O=C(O)c1cc(-c2ccc(Cl)s2)nc2ccccc12 35.5 µM, CN1CCCc2cc(C#N)c(=O)[nH]c21 39.8 µM, Cc1cc(C)[n+](-c2ccc(F)cc2)c2[nH]c(=O)[nH]c(=O)c12 35.5 µM, O=C(Nc1c2ccccc2nc2ccccc12)C(Cl)(Cl)Cl 35.5 µM, CCCCc1cc(=O)oc2c(CN(CC)CC)c(O)c(Cl)cc12 35.5 µM, CC(=O)Nc1c(OC(C)=O)ccc2c(C)cc(=O)oc12 35.5 µM, CCOC(=O)c1cc2c(=O)n3ccccc3nc2n(CCCOC)c1=NC(C)=O 35.5 µM, CCNc1nc(C)c2cc(Br)c(=O)n(CC)c2n1 35.5 µM, Cc1cc(C(F)(F)F)c(C#N)c(=O)[nH]1 31.6 µM, N#Cc1c(-c2cccc(Br)c2)cc(-c2ccco2)[nH]c1=O 39.8 µM, COc1cccc(-c2ccc(C#N)c(=O)[nH]2)c1 39.8 µM, CCOC(=O)c1sc(-c2ccc(OC)cc2)cc1NC(C)=O 28.2 µM, O=c1oc2c(CN3CCN(CCO)CC3)c(O)ccc2cc1-c1ccccn1 31.6 µM, Cc1c(O)ccc2c3c(c(=O)oc12)CCC(C)C3 (stereo not drawn) 35.5 µM, COc1ccc(CNc2oc(-c3cccc4ccccc34)nc2C#N)cc1 28.2 µM, Cc1ccc(-c2cc(-c3ccccc3Cl)c(C#N)c(N)n2)o1 28.2 µM, N#Cc1cc2c(=O)n3ccccc3nc2n(-c2ccc(Cl)cc2)c1=O 35.5 µM, COC(=O)C1=CN(CC2CCCO2)C=C(C(=O)OC)C1c1cc(OC)c(OC)c(OC)c1 (stereo not drawn) 35.5 µM
